From PubChem BioAssay (NCI)
This is part of a sample that, as a whole, favours compounds with a hit. Of some 83,000 tested, about 20% had one in any assay.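 For each line, cells grew in 96-well plates with the test compound present at a single concentration for 48 hours.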 Values without a mark were called inactive. Calls of active or inactive are those of the source. Rule for the calls: active = growth percent below 10; inactive = the rest.

Tests used:
Assay in all cases: NCI-60 one-dose screen, 48 h (100 = growth as untreated, 0 = no growth, -100 = all killed)
Conditions in all cases: 10 µM unless noted
[1] = test system: SR leukemia
[2] = test system: RPMI-8226 leukemia
[3] = test system: OVCAR-8 ovarian
[4] = test system: OVCAR-5 ovarian
[5] = test system: OVCAR-4 ovarian
[6] = test system: SK-OV-3 ovarian
[7] = test system: IGROV1 ovarian
[8] = test system: OVCAR-3 ovarian
[9] = test system: HS 578T breast
[10] = test system: NCI/ADR-RES ovarian
[11] = test system: T-47D breast
[12] = test system: BT-549 breast
[13] = test system: MDA-MB-435 melanoma
[14] = test system: SW-620 colon
[15] = test system: MCF7 breast
[16] = test system: HCT-116 colon
[17] = test system: HCC-2998 colon
[18] = test system: KM12 colon

SMILES | growth [1] | growth [2] | growth [3] | growth [4] | growth [5] | growth [6] | growth [7] | growth [8] | growth [9] | growth [10] | growth [11] | growth [12] | growth [13] | growth [14] | growth [15] | growth [16] | growth [17] | growth [18]
CC(=O)c1cc2c(N)c(C(=O)Nc3cccc(Cl)c3)sc2nc1C | 66.1% | 76.7% | 83.5% | 113% | 84.3% | 51.3% | 92.3% | 92.8% | 83.2% | 79.5% | 83.6% | 75.5% | 2.38% (active) | 98.2% | 74% | 102% | 85.3% | 84.1%
NS(=O)(=O)c1ccc(Nc2nc(O)c(/C=C3\C=Nc4ccccc43)s2)cc1 | 99.2% | 95% | 94.5% | 111% | 125% | 102% | 92.5% | 102% | 87.5% | 101% | 99.3% | 108% | 107% | 99.6% | 94.2% | 92.7% | 116% | 95.6%
CC(C)(C)OC(=O)N1CC(Cn2cc(C(F)(F)F)c3c(Cl)ncnc32)C1 | -60.9% (active) | -48.4% (active) | -72.4% (active) | 112% | 81.6% | -24.4% (active) | -79.1% (active) | -49.9% (active) | -9.74% (active) | 77.7% | 42.6% | -91.1% (active) | -83.4% (active) | -37.6% (active) | -32.7% (active) | -84.5% (active) | -89.2% (active) | -50.4% (active)
CCCCOc1nc2ccc(Cl)cc2cc1/C=C/C(=O)/C=C/c1ccc(OC)cc1 | 76.2% | 8.93% (active) | 96.2% | 122% | 103% | 110% | 93.2% | 98.2% | 107% | 107% | 86.8% | 93.6% | 9.64% (active) | 107% | 30.7% | -25.4% (active) | 92.7% | 84%
CCCCNC(=O)Oc1ccc(/C(=C(/CC)Cc2ccccc2)c2ccc(OCCCN(C)C)cc2)cc1 | 22% | 42.8% | 87% | 85.6% | 74.8% | 97.6% | 71.1% | 85.2% | 84.4% | 87.2% | 60.7% | 95.4% | 83.3% | 77.3% | 27.9% | 67.9% | 88.3% | 78.3%
CC(C)CNCC(=O)Nc1ccc(Cc2ccc(NC(=O)CNCC(C)C)cc2)cc1 | 6.24% (active) | 32.8% | 62.1% | 72.8% | 71.6% | 84.1% | 47.2% | 74.5% | 65.1% | 78.2% | 68% | 51.7% | 88.5% | 77.5% | 43.8% | 36.4% | 36.6% | 67.7%
O=C1OC(c2ccc(-c3ccccc3)cc2)=C/C1=C/C=C/c1ccccc1 | 98.3% | 95% | 103% | 91.3% | 95% | 102% | 99% | 99.3% | 86.9% | 114% | 101% | 111% | 106% | 97% | 87.9% | 88% | 106% | 103%
Nc1nc(-c2cc3c(cc2Cl)NC(=O)/C3=C/c2ccccc2)cs1 | 14.2% | 37.6% | 46.6% | 108% | 69.6% | 81.1% | 35.4% | 29.8% | 58.7% | 74.6% | 7.52% (active) | 55.7% | 24.4% | 40.4% | 7.09% (active) | 14.5% | 58% | 45.5%
O=C1c2ccccc2OC=C(c2ccccc2)N1CCCCN1CCCCC1 | 65.2% | 23.6% | 51.7% | 101% | 58.7% | 13.2% | 73.7% | 63.6% | 75.1% | 88.8% | 0.353% (active) | 32.5% | 67.4% | 71.5% | 38.6% | 27.2% | 69.1% | 49.2%
OCc1cnccc1NC12CC3CC(CC(C3)C1)C2 | 98.9% | 96.8% | 93.8% | 107% | 101% | 100% | 102% | 103% | 103% | 98.8% | 89.4% | 110% | 105% | 103% | 101% | 99.6% | 105% | 103%
NC(=NCCCOc1ccc(F)cc1)Nc1ccc(Cl)c(Cl)c1 | 52.1% | 39.1% | 88.6% | 81.5% | 59.9% | 99.8% | 45.9% | 73.3% | 65.7% | 69.9% | 29.2% | 91.2% | 79% | 60.4% | 18.1% | 45.6% | -45.7% (active) | 76.5%
O=C(O)c1ccc(-c2nn(-c3ccc(C(=O)O)cc3)cc2/C=N/Nc2c(F)c(F)cc(F)c2F)cc1 | 94% | 103% | 108% | 101% | 111% | 97.9% | 108% | 104% | 112% | 105% | 95% | 120% | 107% | 110% | 95.7% | 100% | 100% | 100%
Clc1ccc2c(NCCNc3nc(Cl)nc4ccccc34)ccnc2c1 | -27.3% (active) | -50.7% (active) | -62.5% (active) | -49.9% (active) | -72% (active) | -80.4% (active) | -85% (active) | -78% (active) | -41.9% (active) | 38.5% | -63.6% (active) | -65.6% (active) | -89.4% (active) | -77.1% (active) | -63.8% (active) | -96.7% (active) | -64.1% (active) | -76.5% (active)
COC(=O)/C=C/C(=O)c1cc(C)cc(C)c1O | 90% | 104% | 111% | 98.9% | 101% | 104% | 106% | 102% | 112% | 99.5% | 100% | 103% | 103% | 110% | 95.5% | 106% | 96.7% | 99.1%
COc1cc(C(=O)C[n+]2ccccc2)ccc1OC(C)=O | 109% | 97.9% | 102% | 105% | 96.8% | 97.5% | 107% | 106% | 95.1% | 111% | 103% | 94.5% | 99.8% | 96.9% | 95.6% | 87.6% | 105% | 102%
Nc1ncnc2c1c(C(F)(F)F)cn2[C@@H]1O[C@H](CO)[C@@H](O)[C@H]1O | 1.01% (active) | -20.3% (active) | 18.1% | 15.6% | 24.6% | 28.2% | 12.9% | 5.78% (active) | -0.85% (active) | 7.35% (active) | -0.423% (active) | -10.2% (active) | 12.3% | 5.25% (active) | 7.41% (active) | 8.38% (active) | 7.21% (active) | 4.05% (active)
C=C1C(=O)O[C@H]2[C@H]1CC/C(COC(=O)c1ccc(Cl)nc1)=C\CC[C@@]1(C)O[C@@H]21 | -13.2% (active) | -30% (active) | -8.23% (active) | 27.2% | 27.9% | 99.3% | 13.1% | -42.1% (active) | 61.2% | 42.1% | -31.1% (active) | 10.3% | 14.6% | -45.2% (active) | 7.96% (active) | -80.6% (active) | 95.5% | 82.8%
